Measured values: ChEMBL document CHEMBL1961873, “Compounds: GSK PKIS; Assays: Nanosyn kinase panel” (2012)

Assays:
[1] = molecular target: T1, Inhibitor of nuclear factor kappa-B kinase subunit epsilon (Homo sapiens) (UniProt Q14164); settings: at 1 µM;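 note: reported values are averaged percent inhibition figures against human IKKε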
T1 sequence (whole entry): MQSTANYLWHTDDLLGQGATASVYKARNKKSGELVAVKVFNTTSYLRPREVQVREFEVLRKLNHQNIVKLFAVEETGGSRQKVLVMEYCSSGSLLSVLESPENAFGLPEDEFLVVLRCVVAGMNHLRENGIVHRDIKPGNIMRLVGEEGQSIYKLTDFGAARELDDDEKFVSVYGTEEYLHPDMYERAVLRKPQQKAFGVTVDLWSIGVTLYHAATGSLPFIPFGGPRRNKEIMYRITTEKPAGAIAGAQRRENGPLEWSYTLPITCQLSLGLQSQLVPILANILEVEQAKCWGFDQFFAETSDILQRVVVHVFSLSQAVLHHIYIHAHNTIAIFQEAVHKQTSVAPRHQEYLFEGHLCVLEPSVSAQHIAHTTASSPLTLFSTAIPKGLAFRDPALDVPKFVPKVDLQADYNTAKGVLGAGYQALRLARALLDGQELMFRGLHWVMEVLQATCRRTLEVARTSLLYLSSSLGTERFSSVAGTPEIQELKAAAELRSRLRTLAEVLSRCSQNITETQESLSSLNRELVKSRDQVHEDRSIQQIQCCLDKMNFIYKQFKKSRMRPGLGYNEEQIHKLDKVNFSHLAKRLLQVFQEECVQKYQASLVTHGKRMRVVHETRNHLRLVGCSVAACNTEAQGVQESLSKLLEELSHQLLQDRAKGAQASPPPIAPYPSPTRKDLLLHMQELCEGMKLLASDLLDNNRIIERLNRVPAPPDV

[2] = molecular target: T2, Serine/threonine-protein kinase Nek1 (Homo sapiens) (UniProt Q96PY6); settings: at 0.1 µM
T2 sequence (whole entry): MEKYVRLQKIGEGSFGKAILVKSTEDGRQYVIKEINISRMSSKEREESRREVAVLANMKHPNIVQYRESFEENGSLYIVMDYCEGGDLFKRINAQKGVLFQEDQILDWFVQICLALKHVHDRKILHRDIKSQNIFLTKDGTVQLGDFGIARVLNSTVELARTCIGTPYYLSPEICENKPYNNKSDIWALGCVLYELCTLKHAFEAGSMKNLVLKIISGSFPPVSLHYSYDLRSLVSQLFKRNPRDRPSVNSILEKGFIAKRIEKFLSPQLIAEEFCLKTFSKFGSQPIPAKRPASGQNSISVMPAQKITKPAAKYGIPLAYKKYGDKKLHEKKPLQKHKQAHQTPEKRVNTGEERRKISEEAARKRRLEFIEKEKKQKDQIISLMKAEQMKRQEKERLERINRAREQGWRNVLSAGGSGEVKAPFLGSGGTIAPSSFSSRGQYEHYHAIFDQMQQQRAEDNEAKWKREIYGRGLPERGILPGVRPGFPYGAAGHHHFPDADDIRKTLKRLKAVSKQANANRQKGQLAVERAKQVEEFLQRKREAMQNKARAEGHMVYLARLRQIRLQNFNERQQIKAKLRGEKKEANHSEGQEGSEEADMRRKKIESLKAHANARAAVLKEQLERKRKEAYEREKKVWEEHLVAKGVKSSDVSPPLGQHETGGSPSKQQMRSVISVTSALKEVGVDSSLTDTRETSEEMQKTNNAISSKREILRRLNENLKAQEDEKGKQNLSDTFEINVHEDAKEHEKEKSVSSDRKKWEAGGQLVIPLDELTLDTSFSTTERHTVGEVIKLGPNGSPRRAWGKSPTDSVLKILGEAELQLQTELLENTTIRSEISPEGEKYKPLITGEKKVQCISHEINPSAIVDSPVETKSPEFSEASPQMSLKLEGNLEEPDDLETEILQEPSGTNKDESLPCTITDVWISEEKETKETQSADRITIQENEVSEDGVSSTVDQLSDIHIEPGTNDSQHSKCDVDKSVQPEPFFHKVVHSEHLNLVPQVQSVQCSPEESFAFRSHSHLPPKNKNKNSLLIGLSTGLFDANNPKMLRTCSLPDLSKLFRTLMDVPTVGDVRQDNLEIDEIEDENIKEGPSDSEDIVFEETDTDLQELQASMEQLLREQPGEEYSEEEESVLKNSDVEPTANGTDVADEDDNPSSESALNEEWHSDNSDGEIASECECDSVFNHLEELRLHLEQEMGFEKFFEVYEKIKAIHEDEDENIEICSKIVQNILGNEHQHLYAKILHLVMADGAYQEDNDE

[3] = molecular target: T2, Serine/threonine-protein kinase Nek1 (Homo sapiens); settings: at 1 µM
[4] = molecular target: T3, Serine/threonine-protein kinase Nek2 (Homo sapiens) (UniProt P51955); settings: at 0.1 µM
T3 sequence (whole entry): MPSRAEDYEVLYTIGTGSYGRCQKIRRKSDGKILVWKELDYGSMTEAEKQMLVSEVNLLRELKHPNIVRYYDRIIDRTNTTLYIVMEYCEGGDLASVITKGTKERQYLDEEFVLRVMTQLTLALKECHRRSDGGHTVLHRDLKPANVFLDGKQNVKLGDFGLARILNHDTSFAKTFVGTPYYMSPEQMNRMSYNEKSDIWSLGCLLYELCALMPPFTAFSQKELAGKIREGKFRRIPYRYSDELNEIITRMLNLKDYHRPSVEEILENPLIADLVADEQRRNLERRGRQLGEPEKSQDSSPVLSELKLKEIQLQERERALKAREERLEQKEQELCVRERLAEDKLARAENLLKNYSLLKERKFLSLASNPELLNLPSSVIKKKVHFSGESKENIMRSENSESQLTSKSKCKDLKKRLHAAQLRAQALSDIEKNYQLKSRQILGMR

[5] = molecular target: T3, Serine/threonine-protein kinase Nek2 (Homo sapiens); settings: at 1 µM
[6] = molecular target: Serine/threonine-protein kinase Nek6 (Homo sapiens) (UniProt Q9HC98); settings: at 0.1 µM
[7] = molecular target: Serine/threonine-protein kinase Nek6 (Homo sapiens) (UniProt Q9HC98); settings: at 1 µM
[8] = molecular target: Serine/threonine-protein kinase Nek7 (Homo sapiens) (UniProt Q8TDX7); settings: at 0.1 µM
[9] = molecular target: Serine/threonine-protein kinase Nek7 (Homo sapiens) (UniProt Q8TDX7); settings: at 1 µM
[10] = molecular target: T4, Serine/threonine-protein kinase Nek9 (Homo sapiens) (UniProt Q8TD19); settings: at 0.1 µM;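 note: reported value is the mean percent inhibition of NEK9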
T4 sequence (whole entry): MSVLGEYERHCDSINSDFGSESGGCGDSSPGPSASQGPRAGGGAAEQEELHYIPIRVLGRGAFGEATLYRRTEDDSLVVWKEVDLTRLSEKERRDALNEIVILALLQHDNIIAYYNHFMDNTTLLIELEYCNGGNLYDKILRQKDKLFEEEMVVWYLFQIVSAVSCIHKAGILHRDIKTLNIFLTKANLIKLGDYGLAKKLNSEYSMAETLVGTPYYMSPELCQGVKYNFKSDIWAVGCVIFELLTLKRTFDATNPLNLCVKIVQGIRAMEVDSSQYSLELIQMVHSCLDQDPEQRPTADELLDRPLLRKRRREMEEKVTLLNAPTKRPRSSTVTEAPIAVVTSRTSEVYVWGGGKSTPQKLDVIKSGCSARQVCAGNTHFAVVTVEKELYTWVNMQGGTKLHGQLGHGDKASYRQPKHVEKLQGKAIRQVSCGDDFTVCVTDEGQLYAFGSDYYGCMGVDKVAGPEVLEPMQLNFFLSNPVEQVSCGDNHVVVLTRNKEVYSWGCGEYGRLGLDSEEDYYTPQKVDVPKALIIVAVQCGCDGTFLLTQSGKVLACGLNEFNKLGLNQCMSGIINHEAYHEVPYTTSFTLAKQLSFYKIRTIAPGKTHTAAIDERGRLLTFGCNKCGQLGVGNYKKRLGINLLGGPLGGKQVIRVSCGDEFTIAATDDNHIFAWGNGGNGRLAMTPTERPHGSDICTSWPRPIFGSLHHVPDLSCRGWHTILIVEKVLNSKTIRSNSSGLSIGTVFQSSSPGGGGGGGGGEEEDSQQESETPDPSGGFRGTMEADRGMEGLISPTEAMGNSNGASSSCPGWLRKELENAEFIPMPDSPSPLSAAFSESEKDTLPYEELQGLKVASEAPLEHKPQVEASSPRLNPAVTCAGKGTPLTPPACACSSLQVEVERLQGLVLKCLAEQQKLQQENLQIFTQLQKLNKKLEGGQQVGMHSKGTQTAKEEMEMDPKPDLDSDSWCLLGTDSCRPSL

Serine/threonine-protein kinase Nek6 (Homo sapiens), sequence (Q9HC98 whole entry): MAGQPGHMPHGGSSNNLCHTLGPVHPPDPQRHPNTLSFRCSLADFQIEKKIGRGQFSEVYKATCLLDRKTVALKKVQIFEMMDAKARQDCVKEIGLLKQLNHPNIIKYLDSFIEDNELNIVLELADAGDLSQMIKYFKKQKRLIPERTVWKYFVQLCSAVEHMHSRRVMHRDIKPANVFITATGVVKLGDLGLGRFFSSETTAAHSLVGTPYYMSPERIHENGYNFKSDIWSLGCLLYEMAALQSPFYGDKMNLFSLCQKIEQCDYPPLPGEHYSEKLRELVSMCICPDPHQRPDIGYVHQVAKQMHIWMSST
Serine/threonine-protein kinase Nek7 (Homo sapiens), sequence (Q8TDX7 whole entry, looked up): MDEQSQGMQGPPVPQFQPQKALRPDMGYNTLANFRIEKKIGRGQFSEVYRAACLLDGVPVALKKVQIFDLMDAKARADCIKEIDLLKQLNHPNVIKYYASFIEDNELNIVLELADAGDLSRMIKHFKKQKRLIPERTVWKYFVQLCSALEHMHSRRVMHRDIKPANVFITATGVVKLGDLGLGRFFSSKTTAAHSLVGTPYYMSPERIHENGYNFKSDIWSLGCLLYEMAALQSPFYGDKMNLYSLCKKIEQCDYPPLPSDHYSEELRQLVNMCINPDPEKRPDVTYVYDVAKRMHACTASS

SMILES	inhibition [1]	inhibition [2]	inhibition [3]	inhibition [4]	inhibition [5]	inhibition [6]	inhibition [7]	inhibition [8]	inhibition [9]	inhibition [10]
Cc1ccc2c(-c3ccnc(Nc4cccc(C(F)(F)F)c4)n3)c(-c3ccccc3)nn2n1	6.22%	3.11%	2.67%	6.28%	3.74%	6.41%	1.67%	0.74%	5.29%	8.93%
Cc1ccc(Nc2ccnc(Nc3cccc(C(N)=O)c3)n2)cc1O	19.4%	2.35%	3.58%	4%	2.98%	4.22%	2.69%	4.63%	4.4%	6.86%
Cc1ccc(O)cc1Nc1ccnc2ccc(S(C)(=O)=O)cc12	6.97%	2.87%	5.3%	5.76%	4.61%	1.23%	4.89%	5.32%	4.35%	4.3%
COc1cccc(-n2ncc3c(N/N=C/c4ccc(S(C)(=O)=O)cc4)ncnc32)c1	8.64%	1.92%	5.16%	2.11%	1.84%	1.65%	-0.32%	3.45%	2.28%	4.38%
COc1cccc(-n2ncc3c(N/N=C/c4ccc(C)cc4)ncnc32)c1	6.9%	5.55%	9.78%	8.39%	10.7%	3.25%	3.08%	4.05%	10.1%	9.27%
COc1cc2ncnc(Nc3ccc4c(cnn4Cc4ccccc4)c3)c2cc1OC	4.31%	1.6%	0.76%	2.52%	-2.69%	9.32%	3.49%	0.26%	6.18%	6.67%
FC(F)(F)c1ccc(-c2nn3ncccc3c2-c2ccnc(Nc3ccc4c(c3)OCCO4)n2)cc1	-1.52%	4.77%	2.05%	1.11%	1.32%	-1.63%	1.37%	-5.04%	-5.62%	-5.79%
CN(C)C(=O)O[C@H]1CN[C@H](C#Cc2cc3ncnc(Nc4ccc(OCc5cccc(F)c5)c(Cl)c4)c3s2)C1	4.15%	1.2%	3.73%	4.44%	5.04%	1.81%	-0.96%	3.6%	2.54%	7.4%
Nc1ccc(C#Cc2cncnc2Nc2ccc(OCc3cccc(F)c3)c(Cl)c2)cc1	4.07%	3.38%	2.7%	3.5%	3.39%	2.73%	0.63%	1.31%	1.32%	3.62%
OCc1ccc(-c2nc(-c3ccccn3)c(-c3ccc4c(c3)OCO4)[nH]2)cc1	5.41%	2.17%	2.95%	5.76%	4.54%	2.18%	0.25%	3.26%	2.28%	5.12%
NS(=O)(=O)c1ccc(N/N=C2\C(=O)Nc3ccc(Cl)cc32)cc1	8.2%	2.48%	3.33%	4.08%	4.1%	4.79%	4.93%	2.88%	3.63%	7.35%
COc1cc2ncn(-c3cc(OCc4ccccc4S(C)(=O)=O)c(C#N)s3)c2cc1OC	115%	2.58%	3%	6.68%	14.4%	3.33%	-0.15%	4.85%	3.13%	3.17%
[O-][S+]1CCN(Cc2ccc(-c3ccc4ncnc(Nc5ccc(OCc6ccccc6)c(Cl)c5)c4c3)o2)CC1	1.71%	0.94%	0.52%	3.08%	0.41%	3.35%	1.93%	1.32%	5.75%	0.79%
CN1CCN(C(=O)c2ccc(NC(=O)Nc3ccc(N(C)c4ccnc(Nc5ccc(CS(C)(=O)=O)cc5)n4)cc3)cc2)CC1	14.2%	5.21%	29.1%	2.78%	3.14%	1.8%	-1.02%	2.05%	5.08%	6.54%
COc1cccc(-n2nc(C)c3c(N/N=C(\C)c4ccncc4)ncnc32)c1	1.16%	1.7%	-0.2%	1.96%	-1.21%	1.56%	1.26%	0.76%	2.39%	4.23%
COc1cc2ncnc(Nc3ccc(C)c(O)c3)c2cc1OC	6.95%	3.4%	5.46%	5.78%	7.02%	3.27%	4.18%	4.88%	4.92%	6.41%
CCS(=O)(=O)c1ccc(OC)c(Nc2ncc(-c3cccc(OC)c3)o2)c1	4.13%	0.44%	1.45%	2.73%	2.94%	-1.47%	0.87%	2.84%	2.42%	4.19%
